Gli-Sufu block: Gli-Sufu pathway antagonism. 340,000 compounds, 0.74% hits. inhibition, % at 5 µM. Sufu-KO-LIGHT fibroblasts, Gli luciferase reporter luminescence;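 active = inhibition above about 55%, limit read from the data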
SRC1 inh: inhibits human SRC1 coactivator. HEK293 GAL4-SRC1 luciferase reporter, luminescence. inhibition, % at 3.6 µM. 360,000 compounds, 0.12% hits;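 active = inhibition above the campaign mean plus 3 SD, with each screening campaign given its own cutoff, cut at about 60% in these data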
SRC3 inh: inhibitors of human steroid receptor coactivator 3 (SRC3); Q9Y6Q9; HEK293 GAL4-SRC3 luciferase reporter, luminescence; inhibition, % at 3.6 µM; 360,000 compounds, 0.17% hits;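 active = inhibition above a per-campaign cutoff, the mean of all compounds plus 3 SD, cut at about 60% in these data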;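 note: higher means less SRC3-driven luciferase light from the GAL4 reporter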
NCOA2 inhibitor: human SRC2 (NCOA2) inhibition; HEK293 GAL4-SRC2 luciferase reporter, luminescence; inhibition, % at 9 µM; 370,000 compounds, 0.17% hits;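 active = inhibition above the mean inhibition of all tested compounds plus 3 SD, set per campaign, cut at about 52% in these data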
NR5A2 inv ag: suppresses constitutive activity of human LRH-1. O00482. HEK293T StAR-luciferase reporter, LRH-1 transfected, 24 h. inhibition, % at 3.6 µM. 360,000 compounds, 0.13% hits. AID 602396;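 active = inhibition above the mean inhibition of all tested compounds plus 3 SD, cut at about 73% in these data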
NR2F2 inh: inhibitors of human COUP-TFII (NR2F2); P24468; HEK293T NGFI-A luciferase reporter, luminescence; inhibition, % at 8.6 µM; 370,000 compounds, 0.7% hits; AID 686940;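 active = inhibition above a per-plate cutoff, mean inhibition of test wells between control levels plus 3 SD, cut at about 38% in these data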;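 note: cells cotransfected with COUP-TFII expression vector driving the NGFI-A reporter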
Gli-Sufu confirm: confirmation of Gli-SUFU pathway antagonists | shares compounds with Gli-Sufu block | Sufu-KO-LIGHT cells, Gli luciferase reporter, luminescence | inhibition, % at 5 µM | 2,500 compounds, 40% hits;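 active = mean inhibition at 5 µM reaching about 45%, limit read from the data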
Gli cytotox: cytotoxicity counter-screen for Gli-SUFU antagonists | cytotoxicity, % at 5 µM | shares compounds with Gli-Sufu block | 2,500 compounds, 32% hits | AID 651994 | Sufu-KO-LIGHT cells cytotoxicity, ATP luminescence;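 active = mean cytotoxicity at 5 µM above about 25%, limit read from the data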;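 note: cells exposed to compound overnight for roughly 16 to 18 hours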
Wnt3a counter: inhibits Wnt3a reporter, counter-screen for Gli-SUFU antagonists; Wnt-LIGHT cells, Wnt3a-driven luciferase reporter, luminescence; 2,500 compounds, 20% hits; inhibition, % at 6.25 µM; shares compounds with Gli-Sufu block; AID 651995;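 active = mean inhibition above about 25%, limit read from the data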
Large screens that a line does not name were inactive (follow-up assays come after a bar, where shown). Shown are actives, neighbours in structure and some others; about 1.3% of the full set was active somewhere.

COc1ccc(S(=O)(=O)NCC2CCCN(Cc3ccc(OC)cc3F)C2)cc1 (stereo unspecified)	Gli-Sufu block 59.7 | Gli-Sufu confirm inactive | Gli cytotox inactive | Wnt3a counter inactive
O=C(c1cnc(N2CCN(c3ccccn3)CC2)c2ccccc12)N1CCN(c2cccc(Cl)c2)CC1	Gli-Sufu block 65.3 | Gli-Sufu confirm 53.9 | Gli cytotox 36.1 | Wnt3a counter inactive
FC(F)(F)c1nc(-c2cccs2)ncc1-c1nnnn1-c1ccc(Cl)cc1	Gli-Sufu block 58 | Gli-Sufu confirm 58 | Gli cytotox 39 | Wnt3a counter inactive
C#CCOCCOCCOCCNc1nc(N2CCN(C(=O)CCCCCCCCCCNC(=O)Cn3cc(CCCCCN)nn3)CC2)nc(N2CCN(C(=O)CCCCCCCCCCNC(=O)Cn3cc(C[C@@H](C)O)nn3)CC2)n1	none (no result: NCOA2 inhibitor, NR2F2 inh)
Cn1c(Cc2ccccc2)[n+](C)c2ccccc21	none
COc1ccc(OC)c(S(=O)(=O)NCC2CCN(C(=O)C(=O)c3cccs3)CC2)c1	none (no result: Gli-Sufu block, SRC1 inh, SRC3 inh, NR5A2 inv ag)
COc1ccc(NC(=S)Nc2ccc(Oc3ccccc3)cc2)cc1	Gli-Sufu block 76.7 | Gli-Sufu confirm inactive | Gli cytotox inactive | Wnt3a counter inactive
CCOc1ccccc1NC(=O)C(NCC1CCCCC1)c1ccccc1 (stereo unspecified)	none
O=C(CCc1ccccc1)NNC(=O)Cc1ccc(Cl)cc1	none
CCCCOCC1CN(CCCC)S(=O)(=O)c2c(cccc2Sc2ccc(SC)cc2)O1 (stereo unspecified)	none (no result: Gli-Sufu block, SRC1 inh, SRC3 inh, NR5A2 inv ag)
O=C(NCCCN1CCOCC1)c1ccc2c(=O)n(Cc3ccc(Cl)cc3)c(=S)[nH]c2c1	none | Gli-Sufu confirm inactive | Gli cytotox 25 | Wnt3a counter inactive
C/C=C/c1ccc([C@@H]2[C@H](CO)N(S(C)(=O)=O)[C@H]2CN(C)C(=O)CC)cc1	none (no result: Gli-Sufu block, SRC1 inh, SRC3 inh, NR5A2 inv ag)
CCOC(=O)[C@@]12CCCC=C1N(CCc1ccc(Cl)cc1)C(=O)[C@H]2CC(=O)NCc1ccc(OC)c(OC)c1	none (no result: Gli-Sufu block, SRC1 inh, SRC3 inh, NR5A2 inv ag)
CCC(=O)NC(c1ccc(C)cc1)c1ccc2cccnc2c1O (stereo unspecified)	Gli-Sufu block 89, SRC3 inh 64 | Gli-Sufu confirm 82 | Gli cytotox 42 | Wnt3a counter 83
COc1ccc(CN2CCc3ccccc3C2)c(OC)c1	none
FC(F)(F)Oc1ccc(Cn2ccc3ccc(-c4ccc5ccn(Cc6ccc(OC(F)(F)F)cc6)c5c4)cc32)cc1	none (no result: Gli-Sufu block, SRC1 inh, SRC3 inh, NR5A2 inv ag)
COc1ccc(Cn2ccc3ccc(-c4ccc5ccn(C(=O)C6CC6)c5c4)cc32)cc1	none (no result: Gli-Sufu block, SRC1 inh, SRC3 inh, NR5A2 inv ag)
COc1cc(C(=O)N(C)CC2CCN(CCc3cccc(C(F)(F)F)c3)CC2)ccc1C	Gli-Sufu block 58 | Gli-Sufu confirm inactive | Gli cytotox inactive | Wnt3a counter inactive
Cc1cc(-c2ccc(C)c(S(=O)(=O)NCCCN3CCN(c4ccccc4F)CC3)c2)on1	Gli-Sufu block 56 | Gli-Sufu confirm inactive | Gli cytotox inactive | Wnt3a counter inactive
CSc1ccc(C2(O)Cc3cccc[n+]3C2c2ccccc2)cc1 (stereo unspecified)	Gli-Sufu block 56 | Gli-Sufu confirm inactive | Gli cytotox inactive | Wnt3a counter inactive
COc1cccc(NC(=O)CCS(=O)(=O)c2ccc3c(c2)oc(=O)n3C)c1	none | Gli-Sufu confirm inactive | Gli cytotox 26 | Wnt3a counter inactive
Cc1cccc(CCN2C(N(C)C)=NC[C@@H]2Cc2ccccc2)c1	none
COc1ccccc1Cc1c(-c2ccc(Cl)cc2)nc2ccc(C)cn12	none (no result: Gli-Sufu block, SRC1 inh, SRC3 inh, NR5A2 inv ag)
COc1ccc(C(=O)Nc2cc(C)on2)c(OC)c1	none
O=[N+]([O-])c1ccc(Sc2cccc3cccnc23)cc1	none

Compound activity (PubChem BioAssay)
